The source of these data is PubChem BioAssay (NCI).

This is part of a sample that, as a whole, favours compounds with a hit. Of some 83,000 tested, about 20% had one in any assay.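 Single-dose data. Exposure time 48 hours. Values below 10 considered active.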 Unmarked numbers belong to inactive results. Activity calls are given as the source filed them.

Test systems include SK-MEL-2 melanoma; EKVX NSCLC; SN12C renal; UO-31 renal; TK-10 renal; ACHN renal; CAKI-1 renal; CCRF-CEM leukemia; MOLT-4 leukemia; A498 renal.
What all share (assay): NCI-60 one-dose screen, 48 h (100 = growth as untreated, 0 = no growth, -100 = all killed)
Holding throughout (settings): 10 µM unless noted

As to `Cc1c(C)c2c(c(C)c1NC(=O)CCCCCCC(=O)O)CCC(C)(CCCC(C)CCCC(C)CCCC(C)C)O2` (stereo not drawn), the growth is 43.2% in the assay on SK-MEL-2 melanoma; 86.3% with EKVX NSCLC; 77.5% in the assay on SN12C renal; 75.7% in the assay with UO-31 renal; 87.6% in the assay with TK-10 renal; 101% in the assay with ACHN renal. For the same molecule, the growth with CAKI-1 renal was 100%; in the assay with CCRF-CEM leukemia, 71.3%; in the assay on MOLT-4 leukemia, 76.7%.

`COc1ccc(C2C(C#N)=C(N)Oc3c2sc2c(F)cccc32)cc1` (stereo not drawn): the growth in the assay on SK-MEL-2 melanoma is 19.8%; with EKVX NSCLC it was 50.3%; in the assay with SN12C renal it was 39.7%; with UO-31 renal, 37.6%; in the assay on TK-10 renal, 56.6%; in the assay with ACHN renal it was 42.9%. Besides, the growth is 41.4% in the assay on A498 renal, 14.9% in the assay with CCRF-CEM leukemia and 8.8% (active) in the assay on MOLT-4 leukemia.

As to `Cc1ccc(-c2nc([P+](c3ccccc3)(c3ccccc3)c3ccccc3)c(N3CCOCC3)o2)cc1`, the growth with SK-MEL-2 melanoma was -18.7% (active); in the assay on EKVX NSCLC, 17.6%; in the assay on SN12C renal, 1.43% (active); with UO-31 renal it was 12%; with TK-10 renal, 20.8%; with ACHN renal it was 8.24% (active). For the same molecule, the growth in the assay on CAKI-1 renal was 13.1%; in the assay on CCRF-CEM leukemia, 8.32% (active); in the assay with MOLT-4 leukemia it was -8.12% (active).

With `CCN1CCN(C(=O)[C@]23CCC(C)(C)C[C@H]2C2=CC[C@@H]4[C@@]5(C)CC/C(=N/O)C(C)(C)[C@@H]5CC[C@@]4(C)[C@]2(C)CC3)CC1`, the growth with SK-MEL-2 melanoma was 95.6%; in the assay with EKVX NSCLC, 58.4%; in the assay on SN12C renal it was 16.2%; in the assay on UO-31 renal, 37%; in the assay with TK-10 renal, 136%; with ACHN renal it was 28.4%. Moreover, the growth with CAKI-1 renal was 54.3%; with MOLT-4 leukemia it was 31%.

Consider `COc1ccc(NC(=O)c2ccoc2COc2ccccc2)cc1`, for which the growth in the assay with SK-MEL-2 melanoma was 97.9%; with EKVX NSCLC it was 94.7%; in the assay on SN12C renal it was 94%; with UO-31 renal it was 81.1%; with TK-10 renal it was 109%; with ACHN renal, 98.3%. For the same molecule, the growth in the assay on CAKI-1 renal was 86.2%; in the assay with CCRF-CEM leukemia, 87.7%; in the assay with MOLT-4 leukemia, 95.6%.

On to `Fc1ccc(Nc2ccc3c(OCCCN4CCOCC4)cccc3n2)cc1F`, for which the growth in the assay on SK-MEL-2 melanoma was 95.2%; in the assay on EKVX NSCLC, 81.4%; in the assay with SN12C renal, 81.6%; with UO-31 renal it was 63.8%; in the assay on TK-10 renal it was 92.4%; with ACHN renal, 78.3%. Also, the growth is 82.3% with CAKI-1 renal, 69.4% in the assay with CCRF-CEM leukemia and 53% in the assay with MOLT-4 leukemia.

On to `N#C/C(=C\c1ccc(-c2ccc(Br)cc2)o1)c1nc(-c2cccs2)cs1`, for which the growth was 109% with SK-MEL-2 melanoma; 79.6% in the assay on EKVX NSCLC; 94.5% in the assay with SN12C renal; 82.1% in the assay on UO-31 renal; 185% in the assay on TK-10 renal; 105% in the assay on ACHN renal. Also, the results for the growth in the assay with CAKI-1 renal, in the assay on CCRF-CEM leukemia and with MOLT-4 leukemia were 100%, 94.1% and 97%, respectively.

Regarding `O=c1[nH]c(=S)[nH]c2nc[nH]c12`, the growth with SK-MEL-2 melanoma is 117%; in the assay on EKVX NSCLC it was 97.2%; in the assay on SN12C renal, 96.2%; with UO-31 renal, 62.7%; in the assay on TK-10 renal, 113%; in the assay with ACHN renal, 104%. Also, the growth was 108% in the assay on CAKI-1 renal, 106% in the assay with CCRF-CEM leukemia and 97.8% in the assay on MOLT-4 leukemia.

Regarding `N#CC1c2ccccc2-c2ccccc2N1C(=O)c1ccccc1` (stereo not drawn), the growth is 72.7% in the assay with SK-MEL-2 melanoma; 29.5% in the assay with EKVX NSCLC; 33.3% with SN12C renal; 42.5% in the assay on UO-31 renal; 63.9% in the assay with TK-10 renal; 30.1% with ACHN renal. For the same molecule, the growth was 37.4% in the assay on CAKI-1 renal, 41.7% in the assay with CCRF-CEM leukemia and 35.8% in the assay on MOLT-4 leukemia.

As to `C#CCn1c(C)cc(C)c(C#N)c1=O`, the growth in the assay with SK-MEL-2 melanoma is 108%; in the assay on EKVX NSCLC, 99.6%; in the assay with SN12C renal it was 100%; in the assay with UO-31 renal it was 85.6%; in the assay with TK-10 renal, 94.2%; with ACHN renal, 106%. Further, the growth in the assay on CAKI-1 renal is 95.2%; in the assay with CCRF-CEM leukemia, 99.2%; with MOLT-4 leukemia it was 111%.

As to `Cc1cccc(C)c1NC(=O)CSC(=S)N1CCN(CCOCCO)CC1`, the growth in the assay with SK-MEL-2 melanoma is 95%; with EKVX NSCLC, 95%; in the assay with SN12C renal, 105%; with UO-31 renal, 89.7%; in the assay on TK-10 renal, 85.8%; in the assay on ACHN renal, 106%. Besides, the growth with A498 renal is 103%; in the assay with CCRF-CEM leukemia, 107%; in the assay on MOLT-4 leukemia it was 104%.

For the molecule `CC(=O)c1c(C)[nH]c(-c2nc3ccc(N4CCN(C)CC4)cc3[nH]2)c1-c1ccc(OCC2CCOCC2)cc1`, the growth was 53.3% in the assay on SK-MEL-2 melanoma; 35.6% in the assay with EKVX NSCLC; 39.9% with SN12C renal; 6.97% (active) with UO-31 renal; -5.8% (active) in the assay with TK-10 renal; 19.2% with ACHN renal. Besides, the results for the growth in the assay with A498 renal, in the assay with CCRF-CEM leukemia and with MOLT-4 leukemia were 30.8%, 30.9% and 47.5%, respectively.

On to `COC(=O)[C@]12CC[C@@H](C)[C@H](C)[C@@H]1C1=CC[C@@H]3[C@@]4(C)C[C@@H](OC(C)=O)[C@H](O)[C@@](C)(COC(C)=O)[C@@H]4[C@H](O)C[C@@]3(C)[C@]1(C)CC2`, for which the growth in the assay with SK-MEL-2 melanoma is -73.6% (active); in the assay on EKVX NSCLC, -88.8% (active); with SN12C renal, -69.9% (active); in the assay with UO-31 renal it was -81.6% (active); in the assay with TK-10 renal, -86.5% (active); in the assay on ACHN renal, -91.9% (active). Further, the growth in the assay with CAKI-1 renal was -88.2% (active); in the assay on CCRF-CEM leukemia, -54.3% (active); in the assay with MOLT-4 leukemia it was -34.3% (active).

`O=C(/C=C/c1cccc2ccccc12)Nc1ncc(Cc2ccccc2)s1`: the growth is 43.4% in the assay on SK-MEL-2 melanoma; 20.3% with EKVX NSCLC; 32.1% in the assay with SN12C renal; 32.2% in the assay with UO-31 renal; 31.7% with TK-10 renal; 20.8% in the assay with ACHN renal. Also, the growth is 22.5% with CAKI-1 renal, 10.4% with CCRF-CEM leukemia and 18% with MOLT-4 leukemia.

In the case of `Cc1cc(N(CCCNc2ccnc3cc(Cl)ccc23)Cc2ccco2)nc(N2CCN(C)CC2)n1`, the growth is 70.7% in the assay with SK-MEL-2 melanoma; 66.1% with EKVX NSCLC; 50.5% in the assay on SN12C renal; 47.5% in the assay on UO-31 renal; 117% in the assay with TK-10 renal; 18.6% in the assay on ACHN renal. Moreover, the growth in the assay on A498 renal is 72.2%; in the assay on CCRF-CEM leukemia, 43.4%; in the assay with MOLT-4 leukemia, 37.6%.

For `O=C(CCCCCn1c2ccccc2c2c3c(c4c5ccccc5[nH]c4c21)C(=O)N(O)C3=O)N1CCOCC1`, the growth with SK-MEL-2 melanoma is 72.5%; in the assay on EKVX NSCLC it was 77.7%; with SN12C renal, 57.1%; in the assay on UO-31 renal, 29.6%; with TK-10 renal it was 70.7%; in the assay on ACHN renal, 29.4%. Moreover, the growth in the assay on CAKI-1 renal is -22.9% (active); with CCRF-CEM leukemia it was 5.19% (active); in the assay with MOLT-4 leukemia, -14.9% (active).

`CCN(CC)C(=O)CCCCCn1c2ccccc2c2c3c(c4c5ccccc5[nH]c4c21)C(=O)N(O)C3=O`: the growth was 61.4% with SK-MEL-2 melanoma; 64.1% in the assay on EKVX NSCLC; 33.2% in the assay on SN12C renal; -50.7% (active) with UO-31 renal; 68.3% in the assay with TK-10 renal; -64.8% (active) with ACHN renal. The growth with CAKI-1 renal was -59% (active); in the assay with CCRF-CEM leukemia, 21.3%; in the assay with MOLT-4 leukemia it was -0.333% (active).

`OCC1OC(n2cnc3c(Cl)ncnc32)CC1O` (stereo not drawn): the growth in the assay on SK-MEL-2 melanoma is 108%; in the assay on EKVX NSCLC it was 113%; in the assay with SN12C renal, 96.5%; in the assay with UO-31 renal, 76.9%; in the assay on TK-10 renal, 106%; with ACHN renal, 95.6%. In addition, the growth is 106% in the assay on A498 renal, 98.2% in the assay with CCRF-CEM leukemia and 91.9% in the assay with MOLT-4 leukemia.

In the case of `Nc1ccccc1NC(=O)c1ccc(CN2CCC/C(=C\c3ccccn3)C2=O)cc1`, the growth was 27% in the assay with SK-MEL-2 melanoma; 33.2% in the assay with EKVX NSCLC; 48.2% with SN12C renal; 25.4% in the assay with UO-31 renal; 14.2% in the assay with TK-10 renal; 20.6% with ACHN renal. For the same molecule, the results for the growth with CAKI-1 renal, with CCRF-CEM leukemia and in the assay on MOLT-4 leukemia were 17.7%, 16.7% and 7.84% (active), respectively.

Regarding `Fc1ccc(Nc2nnc(-c3ccc(Cl)cc3)o2)cc1`, the growth with SK-MEL-2 melanoma was 106%; with EKVX NSCLC it was 92.1%; in the assay with SN12C renal, 103%; in the assay with UO-31 renal, 85.4%; in the assay on TK-10 renal, 137%; in the assay on ACHN renal, 107%. Besides, the growth in the assay with CAKI-1 renal is 92.8%; in the assay with CCRF-CEM leukemia, 58.4%; in the assay with MOLT-4 leukemia, 88.4%.

On to `C=C(C)[C@@H]1CC[C@]2(C=O)CC[C@]3(C)[C@H](CC[C@@H]4[C@@]5(C)C/C(=C/c6cccnc6)C(=O)C(C)(C)[C@@H]5CC[C@]43C)[C@@H]12`, for which the growth was 88.5% with SK-MEL-2 melanoma; 88.5% with EKVX NSCLC; 77.1% in the assay with SN12C renal; -33.9% (active) in the assay with UO-31 renal; 134% in the assay on TK-10 renal; 61.6% in the assay on ACHN renal. Moreover, the results for the growth with A498 renal, in the assay on CCRF-CEM leukemia and in the assay on MOLT-4 leukemia were 98.3%, 27.7% and 49.9%, respectively.
